Results filed as inconclusive are left out. Where a call stands in place of a potency, no number is given. Unmarked numbers belong to inactive results. The source made the active and inactive calls. Calls come from the whole dose curve; as a rule, active = well fitted cell-killing curve with a large enough effect in the repeat runs; inconclusive = weak or mixed curves, or effect the other way; inactive = flat fitted curve, though single readings scatter.
What was measured:
[1] = cAMP Responsive Elements (CRE) small molecule antagonists, cell-based qHTS assay: qHTS cell viability counter screen (AID 2060913); note: nearly all actives have a fitted effect of over 40% in size
Method in brief: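 Cytotoxicity counter screen multiplexed with the CRE-bla antagonist read: HEK293T cells in DMEM with dialyzed FBS and 25 mM HEPES were treated 3 hrs under 0.25 uM final NKH477, then viability measured by CellTiter-Glo luminescence.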

[2] = cAMP Responsive Elements (CRE) small molecule agonists, cell-based qHTS assay: qHTS cell viability counter screen (AID 2060914);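 note: viability read after 3 h of compound exposure; nearly all actives have a fitted effect of over 50% in size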
Method in brief: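 HEK 293T CRE-bla; DMEM + 10% dialyzed FBS, 25 mM HEPES; 18 h pre-incubation; compound 3 h, 37 °C/5% CO2; CellTiter-Glo added after reporter read; luminescence after 30 min RT.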
Potency is the fitted concentration of half-maximal effect.

| Compound | viability change, negative = cytotoxic [1] | activity change, negative = cytotoxicity [2] | Potency [1] | Potency [2] |
| --- | --- | --- | --- | --- |
| CC1=C(C(=O)O)N2C(=O)[C@@H](N)[C@H]2SC1 | 6.72% [at 18.9 µM] | 16% [at 18.9 µM] | – | – |
| c1ccc(Nc2ccc3ccccc3c2)cc1 | – | – | inactive | inactive |
| c1cncc([C@@H]2CCCCN2)c1 | – | – | inactive | inactive |
| Brc1cccc(-c2ccccc2)c1 | – | – | inactive | inactive |
| CC(C)(C)OO | – | – | inactive | inactive |
| O=C=Nc1ccc(Cl)cc1 | – | – | inactive | inactive |
| CCCCNC(=O)n1c(NC(=O)OC)nc2ccccc21 | – | – | inactive | inactive |
| C=CCCC#N | – | – | inactive | inactive |
| CCOP(=O)(Sc1ccccc1)Sc1ccccc1 | – | – | inactive | inactive |
| O=[Se]=O | – | – | 30.4 µM (active) | 17.1 µM (active) |
| CC(Cl)CN(C)C (stereo not given) | – | – | inactive | inactive |
| CC[C@H](O)C(C[C@H](C)N(C)C)(c1ccccc1)c1ccccc1 | – | – | inactive | inactive |
| COP(=S)(OC)Oc1ccc(S(=O)(=O)N(C)C)cc1 | – | – | inactive | inactive |
| CC(=O)[O-].CC(=O)[O-].CC(=O)[O-].[Cr+3] | – | – | inactive | inactive |
| CC(C)NCC(O)c1ccccc1Cl (stereo not given) | – | – | inactive | inactive |
| CN | – | – | inactive | inactive |
| CC(C)Oc1cc(-n2nc(C(C)(C)C)oc2=O)c(Cl)cc1Cl | – | – | inactive | inactive |
| O=C(NC(=O)c1c(F)cccc1F)Nc1cc(Cl)c(OC(F)(F)C(F)C(F)(F)F)cc1Cl (stereo not given) | – | – | inactive | inactive |
| Brc1ccccc1 | – | – | inactive | inactive |
| CC(C)(O)c1cnn2c(-c3ccc(F)c(-c4c(F)cccc4C#N)c3)cnc2n1 | – | – | inactive | inactive |
| Oc1cccc(Cl)c1Cl | – | – | inactive | inactive |
| CCC(C(N)=O)N1CCCC1=O (stereo not given) | – | – | inactive | inactive |
| Cc1cc(OC(=O)N(C)C)nn1C(=O)N(C)C | – | – | inactive | inactive |
| CC(C)NC(C)C | – | – | inactive | inactive |

| Compound | viability change, negative = cytotoxic [1] | activity change, negative = cytotoxicity [2] | Potency [1] | Potency [2] |
| --- | --- | --- | --- | --- |
| CC1C=[C-]C=C1.[C-]#[O+].[C-]#[O+].[C-]#[O+].[Mn] | – | – | inactive | inactive |
| CC(C)(C)OOC(C)(C)C | – | – | inactive | inactive |
| CN1C[C@H](CNC(=O)OCc2ccccc2)C[C@@H]2c3cccc4c3c(cn4C)C[C@H]21 | – | – | inactive | inactive |
| ClCCCCCCCl | – | – | inactive | inactive |
| CCCCOP(=O)(CCCC)OCCCC | – | – | inactive | inactive |
| CCCCOC(=O)c1ccccc1C(=O)OCCCC | – | – | inactive | inactive |
| ClC(Cl)C(Cl)Cl | – | – | inactive | inactive |
| CC(=O)O | – | – | inactive | inactive |
| CC(Oc1cc(Cl)c(Cl)cc1Cl)C(=O)O (stereo not given) | – | – | inactive | inactive |
| CCCC[N+]1(C)CCCC1 (tested in a mixture with another compound) | – | – | inactive | inactive |
| O=[N+]([O-])c1ccc([As](=O)(O)O)cc1 | – | – | inactive | inactive |
| CC(=O)[O-].CC(=O)[O-].O.O.[Zn+2] | – | – | inactive | inactive |
| O=NN1CCN(N=O)CC1 | – | – | inactive | inactive |
| O=C(Nc1ccc2[nH]ccc2c1)c1cc2cc(F)ccc2n1Cc1cccc(F)c1 | – | – | inactive | inactive |
| CCNC(=O)NC(=O)/C(C#N)=N/OC | – | – | inactive | inactive |
| Oc1ccc2[nH]cc(CCCCN3CC=C(c4ccccc4)CC3)c2c1 | – | – | inactive | inactive |
| COCC(=O)N(c1c(C)cccc1C)[C@H](C)C(=O)OC | – | – | inactive | inactive |
| CC(C)(c1ccc(O)c(-c2ccccc2)c1)c1ccc(O)c(-c2ccccc2)c1 | – | – | 61.1 µM (active) | 61.1 µM (active) |
| C[C@]12CC[C@H]3[C@@H](CCC4=CC(=O)CC[C@@H]43)[C@@H]1CC[C@@H]2OC(=O)CCC1CCCCC1 | – | – | inactive | inactive |
| NNc1ccccc1 | – | – | inactive | inactive |
| CC(C)(C)OC(=O)c1ncn2c1[C@@H]1CCCN1C(=O)c1c(Br)cccc1-2 | – | – | inactive | inactive |
| CNC(=O)O/N=C(\C)SC | – | – | inactive | inactive |
| BrCc1ccc(Br)cc1 | – | – | inactive | inactive |
| CC(Oc1cccc(Cl)c1)C(=O)O (stereo not given) | – | – | inactive | inactive |

| Compound | viability change, negative = cytotoxic [1] | activity change, negative = cytotoxicity [2] | Potency [1] | Potency [2] |
| --- | --- | --- | --- | --- |
| c1cc[c]([Hg][c]2ccccc2)cc1 | – | – | inactive | inactive |
| CNC(=O)Oc1c(C(C)(C)C)cc(C)cc1C(C)(C)C | – | – | inactive | inactive |
| CN1CCC(O)(c2ccc(F)cc2)C(C(=O)c2ccc(F)cc2)C1 (stereo not given) | – | – | inactive | inactive |
| O=C(NCNC(=O)NC1C(=O)NC(=O)N1CO)NC1C(=O)NC(=O)N1CO (stereo not given) | – | – | inactive | inactive |
| CCC[N+](CCC)(CCC)CCC | – | – | inactive | inactive |
| CCc1cccc(C)c1N(C(=O)CCl)C(C)COC (stereo not given) | – | – | inactive | inactive |
| CN1CCN(C(=O)O[C@H]2c3nccnc3C(=O)N2c2ccc(Cl)cn2)CC1 | – | – | inactive | inactive |
| O=C(Cc1ccccc1)OCc1ccccc1 | – | – | inactive | inactive |
| CC(=O)[O-].CC(=O)[O-].[Hg+2] | – | – | 8.63 µM (active) | 10.9 µM (active) |
| CC(O)CCO (stereo not given) | – | – | inactive | inactive |
| O=[N+]([O-])[O-].[Tl+] | – | – | inactive | inactive |
| CCC(=O)O[C@@H]1C=C2CCC3C(CCC4(C)C3CC[C@@H]4OC(=O)CC)C2CC1 (stereo not given in full) | – | – | inactive | inactive |
| O=C(O)C1C2CCC(O2)C1C(=O)O (stereo not given) | – | – | inactive | inactive |
| Cl/C=C/Cl | – | – | inactive | inactive |
| CCC1COC(Cn2cncn2)(c2ccc(Cl)cc2Cl)O1 (stereo not given) | – | – | inactive | inactive |
| CCC(C)Br (stereo not given) | – | – | inactive | inactive |
| C=CC(=O)NC(C)(C)CC(C)=O | – | – | inactive | inactive |
| C=CC(=O)OC | – | – | inactive | inactive |
| CCOC(=O)c1ccccc1S(=O)(=O)NC(=O)Nc1nc(Cl)cc(OC)n1 | – | – | inactive | inactive |
| C1CCC(NC2CCCCC2)CC1 | – | – | inactive | inactive |
| CC(=O)C(Cl)C(=O)N(C)C (stereo not given) | – | – | inactive | inactive |
| O=C(O)c1cccc(Cl)c1 | – | – | inactive | inactive |
| SCc1ccccc1 | – | – | inactive | inactive |
| O=C(O)C(O)C(O)C(=O)O (stereo not given) | – | – | inactive | inactive |

| Compound | viability change, negative = cytotoxic [1] | activity change, negative = cytotoxicity [2] | Potency [1] | Potency [2] |
| --- | --- | --- | --- | --- |
| O=C(Cl)c1ccccc1 | – | – | inactive | inactive |
| Clc1ccc(C(Cl)(Cl)Cl)c(Cl)c1 | – | – | inactive | inactive |
| COc1c2c(cc3c1OCO3)CCN(C)C2 | – | – | inactive | inactive |
| CC(C(O)c1ccccc1)N(C)C/C=C/c1ccccc1 (stereo not given) | – | – | inactive | inactive |
| CCN(N=O)C(N)=O | – | – | inactive | inactive |
| COC(=O)NC(=S)Nc1ccccc1NC(=S)NC(=O)OC | – | – | inactive | inactive |
| CCCBr | – | – | inactive | inactive |
| CCOC(=S)S | – | – | inactive | inactive |
| CCCC[N+]1(C)[C@@H]2CC(OC(=O)[C@H](CO)c3ccccc3)C[C@H]1[C@@H]1O[C@@H]12 (stereo not given in full) | – | – | inactive | inactive |
| CC[C@H](N)c1ccccc1 | – | – | inactive | inactive |
| SCc1ccco1 | – | – | inactive | inactive |
| CC(C)(C)c1cc(O)ccc1O | – | – | inactive | inactive |
| O=C(Nc1ccc(Br)cc1)c1cc(Br)cc(Br)c1O | – | – | inactive | inactive |
| CCOP(OCC)OCC | – | – | inactive | inactive |
| Cn1c(CCCC(=O)O)nc2cc(N(CCCl)CCCl)ccc21 | – | – | inactive | inactive |
| CC(=O)/C=C/c1ccc2c(c1)OCO2 | – | – | inactive | inactive |
| BrCCBr | – | – | inactive | inactive |
| CCOP(=S)(OCC)SCSP(=S)(OCC)OCC | – | – | inactive | inactive |
| Clc1cc(C(Cl)(Cl)Cl)cnc1Cl | – | – | inactive | inactive |
| Nc1ccc(-c2ccccc2)cc1 | – | – | inactive | inactive |
| CCC(C)Nc1c([N+](=O)[O-])cc(C(C)(C)C)cc1[N+](=O)[O-] (stereo not given) | – | – | inactive | inactive |
| CCCCC#N | – | – | inactive | inactive |
| CC(C1CC1)C(O)(Cn1cncn1)c1ccc(Cl)cc1 (stereo not given) | – | – | inactive | inactive |
| C#CCOC(C(=O)OCCN(C)C)(c1ccccc1)c1ccccc1 | – | – | inactive | inactive |

| Compound | viability change, negative = cytotoxic [1] | activity change, negative = cytotoxicity [2] | Potency [1] | Potency [2] |
| --- | --- | --- | --- | --- |
| CCCCON=O | – | – | inactive | inactive |
| CN=C=O | – | – | inactive | inactive |
| Nc1ccc2ccccc2c1 | – | – | inactive | inactive |
| CN1C2CCC(C)(C)C1CC(OC(=O)C(O)(c1cccs1)c1cccs1)C2 (stereo not given) | – | – | inactive | inactive |
| CCCCCCCCCBr | – | – | inactive | inactive |
| OCCBr | – | – | inactive | inactive |
| CCN(CC)C(=O)N[C@@H]1C=C2c3cccc4[nH]cc(c34)C[C@@H]2N(C)C1 | – | – | inactive | inactive |
| Oc1ccc(C(c2ccc(O)cc2)(C(F)(F)F)C(F)(F)F)cc1 | – | – | inactive | inactive |
| [Cl][Sb]([Cl])[Cl] | – | – | inactive | inactive |
| CC(C)N1C(=O)c2ccccc2NS1(=O)=O | – | – | inactive | inactive |
| CCn1cc[n+](C)c1 (tested in a mixture with another compound) | – | – | inactive | inactive |
| ClC(Cl)(Cl)Cl | – | – | inactive | inactive |
| COCCC#N | – | – | inactive | inactive |
| COc1ccc(C(=O)c2c(C)n(CCN3CCOCC3)c3ccccc23)cc1 | – | – | inactive | inactive |
| OCCCBr | – | – | inactive | inactive |
| O=[N+]([O-])c1cc([As](=O)(O)O)ccc1O | – | – | inactive | inactive |
| COC(=O)C(c1ccccc1)C1CCCCN1 (stereo not given) | – | – | inactive | inactive |
| O=CC=O | – | – | inactive | inactive |
| C#C[C@]1(O)C=C[C@H]2[C@@H]3CCC4=CC(=O)CC[C@@H]4[C@H]3CC[C@@]21CC | – | – | inactive | inactive |
| C#CCC1=C(C)C(OC(=O)C2C(C=C(C)C)C2(C)C)CC1=O (stereo not given) | – | – | inactive | inactive |
| CCCSP(=O)(OCC)Oc1ccc(Br)cc1Cl (stereo not given) | – | – | inactive | inactive |
| N#CS | – | – | inactive | inactive |
| ClC1=C(Cl)[C@]2(Cl)[C@@H]3[C@@H](Cl)[C@H](Cl)C[C@@H]3[C@@]1(Cl)C2(Cl)Cl | – | – | inactive | inactive |
| C[C@@H](Oc1ccc(Cl)cc1Cl)C(=O)O | – | – | inactive | inactive |

From PubChem BioAssay (Tox21)
